Results taken from PubChem BioAssay AID493115 (The Scripps Research Institute Molecular Screening Center, 2011).
The other results are listed elsewhere or left out. Unmarked numbers belong to inactive results.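 Rule for the calls: active = mean activation above a set limit carried over from the earlier primary screen; inactive = the rest.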

molecular target: Caspase-7 (Homo sapiens) (UniProt P55210); experiment: activation of procaspase-7 enzyme – biochemical, absorbance, human, dual procaspase-3/-7 activator project, confirmation (AID 493115); settings: recombinant procaspase-7, Ac-DEVD-pNA absorbance 405 nm; at 8.5 µM; stronger effect = higher value; D23A/D198A/D206A mutant that cannot self-cleave;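 note: 0% = DMSO only and 100% = DMSO with added 5 µM PC-7 enzyme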
Sequence (P55210 whole entry D23A/D198A/D206A): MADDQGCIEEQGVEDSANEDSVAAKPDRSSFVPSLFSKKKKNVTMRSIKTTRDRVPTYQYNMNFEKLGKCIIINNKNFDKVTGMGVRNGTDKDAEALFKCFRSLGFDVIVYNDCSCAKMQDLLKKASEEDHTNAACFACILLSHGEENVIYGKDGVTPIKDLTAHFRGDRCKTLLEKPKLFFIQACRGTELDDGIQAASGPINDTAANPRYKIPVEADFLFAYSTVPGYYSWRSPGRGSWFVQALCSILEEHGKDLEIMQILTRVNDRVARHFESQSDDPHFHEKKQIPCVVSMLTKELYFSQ

Q: `CCOC(=O)C1(CCOC)CCN(Cc2cc3ccccc3s2)CC1` was tested. Which activation did it give?
A: 2.06%

Q: `Nc1cccc2c1C(=O)N(Cc1nnc(-c3ccccc3Br)o1)C2=O` was tested. Which activation did it give?
A: -35.8%

Q: How did the activation turn out when `COc1ccc2sc(-c3ccc(S(C)(=O)=O)cc3)c(C#Cc3cncn3C)c2c1` was run?
A: -34.2%

Q: `CCCCOC(=O)Cn1c(=O)n(CC(=O)OCCCC)c2cc(C)ccc21` was tested. Which activation did it give?
A: 0.05%

Q: Which activation does the source give for `Fc1ccc(N2N=C(c3cccs3)CC2c2ccco2)c(F)c1` (stereo not given) here?
A: -34.9%

Q: With `CC(=O)Oc1ccc2c(C)c(CC(C)O)c(=O)oc2c1` (stereo not given) as the compound, how does the activation read?
A: -34%

Q: For `COc1ccc(/C=N/Nc2nc3ccccc3c(=O)[nH]2)cc1`, which activation is on record?
A: 0.2%

Q: `COc1ccccc1N=Cc1c(O)c2ccccc2oc1=O` was tested. Which activation did it give?
A: -13.5%

Q: `CNS(=O)(=O)c1cccc(C(=O)NC2CCCc3ccccc32)c1` (stereo not given) was tested. Which activation did it give?
A: 0.28%

Q: `COc1ccc(Nc2ncnc3sc(-c4ccccc4)cc23)c(OC)c1` was tested. Which activation did it give?
A: -12.6%

Q: `O=C1OCCN1C(=O)[C@H]1[C@H](c2ccc(F)cc2)C(c2ccccc2)=NN1c1ccc(Br)cc1` was tested. Which activation did it give?
A: -35.1%

Q: For `CC1(C)Cc2c(C#N)c(SCc3nc4ccccc4[nH]3)nc(N3CCOCC3)c2CO1`, which activation is on record?
A: -34.3%

Q: Which activation does the source give for `CCN(CC)c1ccc2oc(=O)c(C)nc2c1` here?
A: -21%

Q: For `COc1ccc(-c2onc3ccc(C(C)=O)cc23)cc1`, which activation is on record?
A: -35.4%

Q: For `COc1ccc(Nc2ncc(C(=O)N3CCN(c4ccccc4OC)CC3)c3ccccc23)cc1`, which activation is on record?
A: 2.22%
